Calls of active or inactive are those of the source. Rule for the calls: active = hit-call score of the fitted dose curve at least 0.9, where 1 is the maximum; inactive = score below 0.9.

What all share (details): mRNA level, 48 h; actives raise or lower the signal
Read-out in test [1]: Bcl-2 (BID) gene, BID (gene 637)
Put plainly: LTEA_HepaRG_BID: Life Technologies and Expression Analysis (LTEA) Assay for Bcl-2 (BID) gene using HepaRG (AID 2283476). In short, it runs like this: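 Gene expression by qRT-PCR in HepaRG cells after 48 h exposure, duplicate wells, eight half-log concentrations topping at 100 uM in 0.5% DMSO. Normalized to ACTB, GAPDH, POLR2A; bidirectional fitting relative to DMSO.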

Read-out in test [2]: Caspase-3 (Homo sapiens) (UniProt P42574)
In words: LTEA_HepaRG_CASP3: Life Technologies and Expression Analysis (LTEA) Assay for cysteine-aspartic acid protease (CASP3) using HepaRG (AID 2283477). In short, it runs like this:
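In HepaRG liver cells dosed for 48 h at up to 100 uM (eight-point, duplicate), CASP3 expression changes are scored by qRT-PCR. Activity is fitted in both directions with 0.5% DMSO as baseline.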

Read-out in test [3]: Cytochrome P450 (CYP24A1), CYP24A1 (gene 1591)
Put plainly: LTEA_HepaRG_CYP24A1: Life Technologies and Expression Analysis (LTEA) Assay for Cytochrome P450 (CYP24A1) using HepaRG (AID 2283478). The procedure, abridged:
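Human liver HepaRG cultures receive each chemical for 48 h across an eight-point half-log series topping at 100 uM in 0.5% DMSO. Induction or suppression of CYP24A1 mRNA is scored relative to vehicle after housekeeping-gene normalization.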

Read-out in test [4]: Cytochrome P450 (CYP1A2), CYP1A2 (gene 1544)
Put plainly: LTEA_HepaRG_CYP1A2: Life Technologies and Expression Analysis (LTEA) Assay for Cytochrome P450 (CYP1A2) using HepaRG (AID 2283479). The procedure, abridged: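 Assesses CYP1A2 mRNA in human HepaRG liver cells after 48 h chemical exposure at up to 100 uM. Values come from qRT-PCR with bidirectional curve fitting relative to DMSO.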

Read-out in test [5]: cysteine-aspartic acid protease (CASP8), CASP8 (gene 841)
Put plainly: LTEA_HepaRG_CASP8: Life Technologies and Expression Analysis (LTEA) Assay for cysteine-aspartic acid protease (CASP8) using HepaRG (AID 2283480). The procedure, abridged: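 Differentiated HepaRG cells in serum-free induction medium, 48 h exposure, eight-point half-log series from 100 uM in 0.5% DMSO, duplicates. CASP8 mRNA by qRT-PCR, normalized to ACTB, GAPDH, POLR2A; bidirectional fit versus DMSO.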

Read-out in test [6]: Cytochrome P450 (CYP2B6), CYP2B6 (gene 1555)
In words: LTEA_HepaRG_CYP2B6: Life Technologies and Expression Analysis (LTEA) Assay for Cytochrome P450 (CYP2B6) using HepaRG (AID 2283481). The procedure, abridged:
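Using 48 h treatment of HepaRG cells in serum-free induction medium, concentrations spanned half-log steps from 100 uM in 0.5% DMSO vehicle. CYP2B6 mRNA induction or loss is scored by qRT-PCR against DMSO.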

Read-out in test [7]: Cytochrome P450 2C19 (Homo sapiens) (UniProt P33261)
Put plainly: LTEA_HepaRG_CYP2C19: Life Technologies and Expression Analysis (LTEA) Assay for CYP2C19 using HepaRG (AID 2283482). The procedure, abridged:
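Human HepaRG liver cells received test chemicals for 48 h (highest 100 uM, half-log dilutions in 0.5% DMSO). CYP2C19 mRNA induction or loss is read by multiplexed qRT-PCR and fitted in both directions versus vehicle.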

Read-out in test [8]: CYP2C8 (gene 1558)
In words: LTEA_HepaRG_CYP2C8: Life Technologies and Expression Analysis (LTEA) Assay for CYP2C8 using HepaRG (AID 2283483). The procedure, abridged: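 Differentiated HepaRG cells in serum-free induction medium exposed 48 h in duplicate to 8 half-log concentrations from 100 uM in 0.5% DMSO. CYP2C8 mRNA by qRT-PCR normalized to ACTB, GAPDH, POLR2A; bidirectional fit versus DMSO.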

Read-out in test [9]: CYP2E1 (gene 1571)
Put plainly: LTEA_HepaRG_CYP2E1: Life Technologies and Expression Analysis (LTEA) Assay for CYP2E1 using HepaRG (AID 2283485). In short, it runs like this:
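HepaRG cells, plated 48 h, then exposed 48 h in serum-free induction medium to eight half-log concentrations from 100 uM in 0.5% DMSO, duplicate. CYP2E1 mRNA by qRT-PCR, normalized to ACTB/GAPDH/POLR2A; bidirectional fit versus DMSO.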

Read-out in test [10]: CYP4A11 (gene 1579)
In words: LTEA_HepaRG_CYP4A11: Life Technologies and Expression Analysis (LTEA) Assay for CYP4A11 using HepaRG (AID 2283486). The procedure, abridged: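 Readout is CYP4A11 mRNA induction or suppression (qRT-PCR, ACTB/GAPDH/POLR2A normalization) in human HepaRG cells after 48 h chemical treatment, concentrations to 100 uM in 0.5% DMSO, fitted bidirectionally against vehicle.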

Read-out in test [11]: Cytochrome P450 3A4 (Homo sapiens) (UniProt P08684)
In words: LTEA_HepaRG_CYP3A4: Life Technologies and Expression Analysis (LTEA) Assay for CYP3A4 using HepaRG (AID 2283487). The procedure, abridged:
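Differentiated HepaRG cells in serum-free induction medium exposed in duplicate for 48 h to 8 half-log concentrations up to 100 uM in 0.5% DMSO. CYP3A4 mRNA measured by qRT-PCR normalized to ACTB, GAPDH and POLR2A; bidirectional fit versus DMSO.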

Read-out in test [12]: DNA damage-inducible transcript 3 (DDIT3), DDIT3 (gene 1649)
Put plainly: LTEA_HepaRG_DDIT3: Life Technologies and Expression Analysis (LTEA) Assay for DNA damage-inducible transcript 3 (DDIT3) using HepaRG (AID 2283488). In short, it runs like this:
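HepaRG cells, 48 h after plating, exposed 48 h in serum-free induction medium to 8 half-log concentrations up to 100 uM in 0.5% DMSO, in duplicate. DDIT3 mRNA measured by TaqMan qRT-PCR, normalized to ACTB, GAPDH and POLR2A. Fitted bidirectionally against DMSO.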

Read-out in test [13]: Pro-epidermal growth factor (Homo sapiens) (UniProt P01133)
Put plainly: LTEA_HepaRG_EGF: Life Technologies and Expression Analysis (LTEA) Assay for Epidermal growth factor (EGF) using HepaRG (AID 2283489). In short, it runs like this: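 EGF expression changes in human HepaRG cells are scored by bidirectional fitting relative to 0.5% DMSO controls. Chemicals are tested at eight half-log concentrations up to 100 uM for 48 h in serum-free induction medium.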

Read-out in test [14]: Early growth response protein 1 (EGR1) transcription factor, EGR1 (gene 1958)
In words: LTEA_HepaRG_EGR1: Life Technologies and Expression Analysis (LTEA) Assay for Early growth response protein 1 (EGR1) transcription factor using HepaRG (AID 2283490). In short, it runs like this:
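Differentiated HepaRG cells in serum-free induction medium exposed 48 hours, duplicate, to 8 half-log concentrations up to 100 uM in 0.5% DMSO. EGR1 mRNA measured by TaqMan qRT-PCR, normalized to ACTB, GAPDH, POLR2A; bidirectional fit versus DMSO.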

Read-out in test [15]: Ezrin (EZR), EZR (gene 7430)
Put plainly: LTEA_HepaRG_EZR: Life Technologies and Expression Analysis (LTEA) Assay for Ezrin (EZR) using HepaRG (AID 2283491). The procedure, abridged:
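Differentiated human HepaRG cells, 48 h after plating, were exposed in serum-free induction medium for 48 hours to eight half-log concentrations up to 100 uM in 0.5% DMSO. EZR mRNA was measured by TaqMan qRT-PCR, normalized to ACTB, GAPDH and POLR2A, and fitted bidirectionally against DMSO.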

Read-out in test [16]: Cytochrome P450 3A7 (Homo sapiens) (UniProt P24462)
In words: LTEA_HepaRG_CYP3A7: Life Technologies and Expression Analysis (LTEA) Assay for CYP3A7 using HepaRG (AID 2283492). The procedure, abridged: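 Cells were thawed, plated, cultured 48 h, then treated for a further 48 h with chemicals (eight-point half-log series from 100 uM, 0.5% DMSO). RNA was isolated and CYP3A7 expression quantified by qRT-PCR normalised to ACTB, GAPDH and POLR2A.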

Read-out in test [17]: CYP3A5 (gene 1577)
In words: LTEA_HepaRG_CYP3A5: Life Technologies and Expression Analysis (LTEA) Assay for CYP3A5 using HepaRG (AID 2283493). The procedure, abridged: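 HepaRG cells, plated 48 h then in serum-free induction medium, dosed in duplicate for 48 h with eight half-log concentrations up to 100 uM in 0.5% DMSO. Gene mRNA by Fluidigm TaqMan qRT-PCR, normalized to ACTB, GAPDH, POLR2A.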

Read-out in test [18]: Cytochrome P450 4A22 (Homo sapiens) (UniProt Q5TCH4)
In words: LTEA_HepaRG_CYP4A22: Life Technologies and Expression Analysis (LTEA) Assay for Cytochrome P450 4A22 (CYP4A22) using HepaRG (AID 2283495). The procedure, abridged:
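Cryopreserved HepaRG cells, plated and cultured 48 h, then switched to serum-free induction medium and treated 48 h (duplicates, up to 100 uM, half-log steps, 0.5% DMSO). Expression change of CYP4A22 was fitted bidirectionally against vehicle.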

Chain of Cytochrome P450 3A7 (Homo sapiens) (P24462 whole entry, looked up): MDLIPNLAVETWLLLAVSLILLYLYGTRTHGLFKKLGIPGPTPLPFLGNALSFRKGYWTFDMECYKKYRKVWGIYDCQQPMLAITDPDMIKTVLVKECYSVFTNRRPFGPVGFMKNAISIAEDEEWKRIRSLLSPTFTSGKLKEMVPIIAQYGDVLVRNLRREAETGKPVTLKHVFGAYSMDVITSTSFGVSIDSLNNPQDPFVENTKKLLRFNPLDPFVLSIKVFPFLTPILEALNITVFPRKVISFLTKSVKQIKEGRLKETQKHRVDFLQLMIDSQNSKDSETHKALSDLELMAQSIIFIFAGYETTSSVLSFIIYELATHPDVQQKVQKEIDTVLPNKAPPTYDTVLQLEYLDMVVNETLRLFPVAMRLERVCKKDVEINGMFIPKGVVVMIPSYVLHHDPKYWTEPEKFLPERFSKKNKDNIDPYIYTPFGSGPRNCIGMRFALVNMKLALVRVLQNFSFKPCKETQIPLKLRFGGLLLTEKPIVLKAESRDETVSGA
Chain of Cytochrome P450 2C19 (Homo sapiens) (P33261 whole entry, looked up): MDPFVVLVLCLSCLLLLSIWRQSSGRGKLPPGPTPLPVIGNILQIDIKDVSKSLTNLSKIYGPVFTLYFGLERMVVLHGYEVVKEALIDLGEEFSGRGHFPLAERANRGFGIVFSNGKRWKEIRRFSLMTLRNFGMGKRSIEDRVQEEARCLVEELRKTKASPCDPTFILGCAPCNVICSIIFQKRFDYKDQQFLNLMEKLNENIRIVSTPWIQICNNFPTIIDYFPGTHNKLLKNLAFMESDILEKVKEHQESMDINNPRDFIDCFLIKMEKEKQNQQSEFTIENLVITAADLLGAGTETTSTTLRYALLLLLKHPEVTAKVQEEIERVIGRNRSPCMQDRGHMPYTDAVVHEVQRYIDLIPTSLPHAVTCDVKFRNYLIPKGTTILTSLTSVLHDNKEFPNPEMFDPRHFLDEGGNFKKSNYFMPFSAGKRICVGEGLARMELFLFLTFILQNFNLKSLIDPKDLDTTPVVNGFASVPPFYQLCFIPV
Chain of Cytochrome P450 3A4 (Homo sapiens) (P08684 whole entry, looked up): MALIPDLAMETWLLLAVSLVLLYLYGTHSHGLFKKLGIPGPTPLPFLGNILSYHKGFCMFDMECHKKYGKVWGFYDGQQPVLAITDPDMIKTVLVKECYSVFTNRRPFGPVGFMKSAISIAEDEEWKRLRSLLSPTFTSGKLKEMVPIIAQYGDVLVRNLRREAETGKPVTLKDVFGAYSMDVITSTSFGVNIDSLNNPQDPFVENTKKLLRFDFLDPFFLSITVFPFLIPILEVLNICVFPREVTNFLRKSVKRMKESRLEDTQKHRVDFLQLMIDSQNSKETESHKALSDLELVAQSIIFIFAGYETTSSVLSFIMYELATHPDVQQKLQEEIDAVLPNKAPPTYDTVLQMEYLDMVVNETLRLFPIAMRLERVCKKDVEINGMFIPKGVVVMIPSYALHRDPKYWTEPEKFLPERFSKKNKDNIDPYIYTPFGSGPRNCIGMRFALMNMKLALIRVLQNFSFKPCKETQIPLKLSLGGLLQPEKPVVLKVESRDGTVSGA
Chain of Caspase-3 (Homo sapiens) (P42574 whole entry, looked up): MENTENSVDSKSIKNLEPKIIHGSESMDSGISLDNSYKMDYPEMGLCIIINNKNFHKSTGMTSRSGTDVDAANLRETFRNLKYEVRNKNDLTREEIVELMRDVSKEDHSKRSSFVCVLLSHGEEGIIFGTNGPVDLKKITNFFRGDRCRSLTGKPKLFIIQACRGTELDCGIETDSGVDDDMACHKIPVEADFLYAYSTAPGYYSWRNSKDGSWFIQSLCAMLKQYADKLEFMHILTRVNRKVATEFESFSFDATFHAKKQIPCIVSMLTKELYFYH

As for `CN(C)C(=O)Nc1cccc(C(F)(F)F)c1`, the concentration at half-maximal activity (AC50) in [1] was 79.3 µM (active); in [4] it was 42 µM (active); in test [6], 2.55 µM (active); in test [7], 16 µM (active); in test [8] it was 12.1 µM (active); in test [9], 50 µM (active). Also, the results for the AC50 in test [11] and in test [16] were 10.4 µM (active) and 7.66 µM (active), respectively. Besides, the call in [2], in [3], in [5], in [10], in test [12] and in [13] was inactive. Also, the call in test [14], in [15], in [17] and in test [18] was inactive.
For the compound `COP(=O)(OC)SCn1c(=O)oc2cc(Cl)cnc21`, the AC50 is 0.00316 µM (active) in test [1]; 50 µM (active) in test [6]; 50 µM (active) in test [7]; 36.2 µM (active) in test [10]; 37.3 µM (active) in test [11]; 50 µM (active) in test [16]. Moreover, the AC50 is 37.8 µM (active) in test [17] and 46.7 µM (active) in [18]. The result in [2], in [3], in test [4], in [5], in test [8] and in test [9] was inactive. For the same compound, the result in [12], in [13], in test [14] and in test [15] was inactive.
For `CC(C)N(C(=O)SCC(Cl)=C(Cl)Cl)C(C)C`, the compound was classed as inactive in [1], in test [2], in test [3], in test [6], in [7] and in test [8]. For the same compound, the compound was classed as inactive in test [10], in [11], in test [12], in test [13], in [14] and in [15]. Besides, the compound was called inactive in test [16], in [17] and in [18]. In addition, the AC50 in test [4] was 73.5 µM (active).
Turning to `CCC(CC)Nc1c([N+](=O)[O-])cc(C)c(C)c1[N+](=O)[O-]`, the compound was called inactive in test [1], in test [2], in test [3], in test [4], in [5] and in test [8]. Also, the call in [10], in test [12], in test [14], in [15], in test [17] and in [18] was inactive. The AC50 was 13.1 µM (active) in test [6]; 6.35 µM (active) in [7]; 64.7 µM (active) in test [9]; 25.4 µM (active) in [11]; 50 µM (active) in test [13]; 16.7 µM (active) in [16].

For the origin of these results see PubChem BioAssay (EPA / NIEHS).
